Results published in PubChem BioAssay AID485317 (Broad Institute, 2010).
Among all 290,000 compounds or so, about 11,000 (3.8%) were called active.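 How the source made its calls: active means mean replicate inhibition above about 79%, with every replicate also reaching it (limit read from the data); inconclusive means only one of the two criteria met; inactive means mean below limit and not every replicate reaching it.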 Only a selection was taken, and actives are over-represented in it overall.

Each compound was assayed against FAD-linked sulfhydryl oxidase ALR (Homo sapiens) (UniProt P55789) (assay: ALR-catalysed DTT oxidation blockers – biochemical, H2O2 detection, HRP-luminol luminescence, single point, primary screen (AID 485317)). Conditions: purified ALR, stronger effect = higher value, concentration not given here.
Sequence of FAD-linked sulfhydryl oxidase ALR (Homo sapiens) (P55789 whole entry, looked up): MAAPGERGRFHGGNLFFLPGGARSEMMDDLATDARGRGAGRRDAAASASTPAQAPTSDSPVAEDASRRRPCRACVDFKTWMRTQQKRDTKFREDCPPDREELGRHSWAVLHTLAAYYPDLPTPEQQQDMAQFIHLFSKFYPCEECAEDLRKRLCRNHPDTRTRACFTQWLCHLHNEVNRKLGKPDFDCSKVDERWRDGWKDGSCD

Row | Structure (SMILES) | inhibition
1 | CCNc1nc(N)nc(-c2cc(Cl)ccc2OC)n1 | 4.24% (inactive)
2 | CN(CCc1ccccc1)C(=O)c1cccc(NC(=O)Cc2ccc([N+](=O)[O-])cc2)c1 | 1% (inactive)
3 | O=C1CSC(c2cccc(F)c2)N1c1ccccc1F (centres undefined) | 91.3% (active)
4 | COc1cc(NC(=O)CSC(=S)N2CCCC2)c(OC)cc1Cl | -2.05% (inactive)
5 | CCc1nnc(NC(=O)c2cc(S(=O)(=O)N3CCCCC3)ccc2C)s1 | -5.04% (inactive)
6 | COc1cccc(C(=O)OCC(=O)c2[nH]c(C)c(C(C)=O)c2C)c1 | -3.4% (inactive)
7 | C=CC(COCc1ccccc1)N(CC(=O)OC)S(=O)(=O)c1cc(Br)ccc1OC (centres undefined) | -15.6% (inactive)
8 | COc1cc(/C=C/C(=O)OCC(=O)Nc2cccc(Oc3ccccc3)c2)ccc1O | -5.43% (inactive)
9 | C[C@H]1CN([C@@H](C)CO)C(=O)Cc2cc(NS(C)(=O)=O)ccc2O[C@@H]1CN(C)CC1CC1 | 0.795% (inactive)
10 | CCn1c(SCC(=O)N/N=C/c2ccncc2)nc2ccccc21 | -3.78% (inactive)
11 | CCOC(=O)c1cc(NC(=O)c2cccnc2)ccn1 | -12.6% (inactive)
12 | COc1ccc2c(c1)O/C(=C\c1ccccc1O)C2=O | 0.703% (inactive)
13 | CC(C)(C)OC(=O)C[C@@H]1C/C=C\C[C@@H](CC(=O)N[C@H](CO)Cc2ccccc2)C(=O)NC[C@@H](c2ccccc2)OC1=O | -0.924% (inactive)
14 | Cc1ccc(CN2CCN(c3ccccc3Cl)CC2)o1 | 2% (inactive)
15 | O=C(COC(=O)c1cc(=O)[nH]c2ccccc12)NCc1cccc(Cl)c1 | 1.99% (inactive)
16 | CC(NS(=O)(=O)c1ccccc1)c1n[nH]c(=S)n1-c1ccccc1 (centres undefined) | 86.4% (active)
17 | C[C@H]1CCC(=O)N([C@H](CSc2ccccc2)Cc2ccccc2)CC1 | -5.54% (inactive)
18 | N#Cc1c(-c2ccccc2)nc(SCc2cccc(C(F)(F)F)c2)[nH]c1=O | 86.8% (active)
19 | CC(C)C[C@@H](N)c1nnc(SCC(=O)c2ccc(Cl)cc2)o1 | 98.5% (active)
20 | Cc1cc(C)c(S(=O)(=O)N2CCC(C(=O)OCc3c(C)noc3C)CC2)c(C)c1 | -4.27% (inactive)

Row | Structure (SMILES) | inhibition
21 | Cc1ccc(S(=O)(=O)c2ccc(Oc3ccccc3)cc2)cc1 | -8.5% (inactive)
22 | CC(C)Cn1c(N)c(C(=O)COC(=O)C2CCCN2C(=O)c2cccs2)c(=O)n(C)c1=O (centres undefined) | -23.1% (inactive)
23 | O=C(O)c1cccc(NC(=S)N/N=C/c2c[nH]c3ccccc23)c1 | 98.2% (active)
24 | Cc1ccc(Nc2c(F)c(F)c(F)c(F)c2C(=O)O)c(C)c1 | 98.2% (active)
25 | Cc1ccc(NC(=O)CSc2nc(=O)n(CCN(C)C)c3c2CCCC3)c(C)c1 | 5.62% (inactive)
26 | Cc1cc(N2C(=O)C(O)=C(C(=O)c3ccc(C)o3)C2c2ccc(OCc3ccccc3)cc2)no1 (centres undefined) | 38.2% (inactive)
27 | CCN(CC)CCNC(=O)c1ccc(NC(=O)c2cc(-c3ccncc3)nc3ccccc23)cc1 | -5.03% (inactive)
28 | O=C1CSC(c2cccc(F)c2)N1c1ccc(O)cc1 (centres undefined) | -57.5% (inactive)
29 | C=CCn1c(Cn2nnc3ccccc32)nnc1SCC(=O)N/N=C/c1cc(Br)cc(OC)c1O | 98.4% (active)
30 | CCN1C(=O)[C@@H]2[C@@H](c3ccc(-c4ccccc4)cc3)N3CCCC[C@@]3(C(=O)OC)[C@@H]2C1=O | -1.67% (inactive)
31 | Nc1ccccc1/C=N\N=C/c1ccccc1N | -2.8% (inactive)
32 | CNS(=O)(=O)c1cnccc1N1CCN(c2cccc(C)c2)CC1 | 98.6% (active)
33 | Cc1ccc(CNC(=O)c2ccc3c(c2)S(=O)(=O)c2ccccc2C3=O)cc1 | -10.2% (inactive)
34 | Nc1cccc(CCc2nc3ccccc3[nH]2)c1 | 1.01% (inactive)
35 | Brc1ccc(CSc2ccc(-c3ccco3)nn2)cc1 | 98.2% (active)
36 | CCn1nc(C(=O)NNC(=O)C2CSC3(C)CCC(=O)N23)c2ccccc2c1=O (centres undefined) | -0.847% (inactive)
37 | O=C(NC(=S)Nc1ccc(Br)cc1F)C1CCCCC1 | -2.71% (inactive)
38 | Brc1cnc2ccccc2c1N1CCCCC1 | -0.469% (inactive)
39 | C(=C\c1ccccc1)/CSc1nnc(-c2cccnc2)n1Cc1ccco1 | 87.9% (active)
40 | CC1Cc2ccccc2N1S(=O)(=O)c1cccc(C(=O)OCC(=O)N2CCOCC2)c1 (centres undefined) | 2.06% (inactive)

Row | Structure (SMILES) | inhibition
41 | C=CCC(NCc1ccco1)c1ccc(OC)cc1 (centres undefined) | 1.8% (inactive)
42 | O=c1oc(-c2ccco2)nc2sc3c(c12)CCCCC3 | 88.4% (active)
43 | CC(=O)c1ccc(NC(=O)CSc2nc3ccccc3c(=O)n2CCCN2CCOCC2)cc1 | 23.1% (inactive)
44 | COc1ccc(S(=O)(=O)NCc2cccnc2)cc1NC(=O)c1ccc(C)cc1 | -2.4% (inactive)
45 | CCCC(=O)N(CCc1ccccc1)Cc1nc2ccccc2c(=O)[nH]1 | -7.51% (inactive)
46 | COc1ccc(CCNC(=O)CN2C(=O)COc3ccc(S(=O)(=O)N4CCCC4)cc32)cc1OC | -1.92% (inactive)
47 | Cc1cccc(CS(=O)(=O)c2ncc(Cl)c(C(=O)Nc3ccc(F)cc3)n2)c1 | 98.4% (active)
48 | O=C1CN(C(=O)COc2c(Cl)cccc2Cl)c2ccccc2N1 | -8.36% (inactive)
49 | Cc1cccc(N2C(=O)SC(SC(=Nc3ccccc3)Nc3ccccc3)C2=O)c1 (centres undefined) | 0.802% (inactive)
50 | CNC[C@@H]1Oc2c(NS(C)(=O)=O)cccc2C(=O)N([C@@H](C)CO)C[C@H]1C | 6.23% (inactive)
51 | COC(=O)C1=C(C)NC(=O)CC1c1ccccc1OC (centres undefined) | -0.32% (inactive)
52 | COc1ccc(OC)c(NC(=O)COC(=O)Cc2ccsc2)c1 | -0.814% (inactive)
53 | Cc1cc(O)c(C2(O)C(=O)Nc3ccccc32)cc1C (centres undefined) | 16.1% (inactive)
54 | COc1ccc(S(=O)(=O)N(C)C[C@H]2Oc3ccc(NS(=O)(=O)c4cccs4)cc3CC(=O)N([C@H](C)CO)C[C@H]2C)cc1 | -0.0995% (inactive)
55 | CCOC(=O)c1sc(NC(=O)C2CSC3(C)CCC(=O)N23)nc1C (centres undefined) | -0.227% (inactive)
56 | COc1ccc(CCNC(=O)COC(=O)C2CC2C)cc1 (centres undefined) | 5.1% (inactive)
57 | CCCN(CC1CC1)C(=O)COC(=O)c1ccc(C)cc1O | 5.02% (inactive)
58 | COc1ccc(N2CCN(C(=O)COC(=O)c3cccc(S(=O)(=O)Nc4ccccc4OC)c3)CC2)cc1 | 1.72% (inactive)
59 | COc1ccc(-c2nn(-c3ccccc3)cc2/C=C2/SC(=S)N(CCCC(=O)O)C2=O)c(C)c1 | 3% (inactive)
